Values without a mark were called inactive.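 The calls were made as follows: active = MAPPIT score above the 99th percentile of random reference set scores in the same batch; inactive = at or below it.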

The text below walks through data of the supplement of paper PMC10105736.
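Also: HEK293T cells with Epo stimulation, STAT-responsive firefly luciferase reporter, fold induction versus unstimulated cells divided by the larger fold induction of two negative controls lacking either bait or prey.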

tgo, sequence (chain, as listed by the source): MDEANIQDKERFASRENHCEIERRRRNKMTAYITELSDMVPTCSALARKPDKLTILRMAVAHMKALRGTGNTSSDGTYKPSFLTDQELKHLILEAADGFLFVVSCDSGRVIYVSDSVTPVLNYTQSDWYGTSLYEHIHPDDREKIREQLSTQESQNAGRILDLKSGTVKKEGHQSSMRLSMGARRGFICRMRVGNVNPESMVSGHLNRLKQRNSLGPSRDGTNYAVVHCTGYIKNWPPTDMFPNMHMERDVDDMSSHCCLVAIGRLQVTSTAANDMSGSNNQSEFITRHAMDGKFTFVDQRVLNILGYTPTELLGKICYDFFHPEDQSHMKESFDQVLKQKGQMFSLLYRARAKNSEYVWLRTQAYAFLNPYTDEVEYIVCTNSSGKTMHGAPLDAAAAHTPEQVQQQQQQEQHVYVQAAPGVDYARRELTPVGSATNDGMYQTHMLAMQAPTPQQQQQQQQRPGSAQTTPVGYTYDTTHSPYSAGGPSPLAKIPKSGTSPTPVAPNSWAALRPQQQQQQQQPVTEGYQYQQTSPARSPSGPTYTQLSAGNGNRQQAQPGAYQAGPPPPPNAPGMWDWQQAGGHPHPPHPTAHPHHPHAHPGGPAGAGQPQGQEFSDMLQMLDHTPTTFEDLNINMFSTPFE

One assay has as its system sim. The assay can be described thus: MAPPIT interaction score (arbitrary units); higher = stronger binary interaction signal, active = hit call of the paper. The following applies: MAPPIT configuration: N-C; pair source set: Lit-BM-16. Here is the method: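 MAPPIT in HEK293T cells: Drosophila bait and prey ORFs (from the FlyBi ORF collection) were co-transfected in quadruplicate, with two wells stimulated by erythropoietin. Interaction-dependent JAK-STAT activation was read out with a STAT-responsive firefly luciferase reporter. Positive calls use the 99th percentile of random reference set (RRS) scores within each batch […]. Batches Dvs01 and Dvs02 used the N-N configuration and Dvs04 the N-C configuration. Pairs come from FlyBi screens, CuraGen, DPiM, Finley Y2H, Lit-BM-16, Lit-BS-16 and RRS.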
Take tgo: the MAPPIT interaction score was 2.23.

The same assay, now with this note: MAPPIT configuration: N-N; pair source set: Lit-BM-16.
On to tgo, for which the MAPPIT interaction score was 1.37.
